Assay outcomes from PubChem BioAssay.
Compounds with a hit are over-represented: about 3.9% of the library has one in this group of screens.
p53null 32C kill: qHTS Screen for Compounds that Selectively Target Cancer Cells with p53 Mutations: Cytotoxicity of p53 Null Cells at the Permissive Temperature; 55,000 tested, 0.62% active; H1299-neo p53 null cells, ATP luminescence, 24 h, 32C; Potency, µM (titrated, usually from 46.1 µM), most hits filed as cytotoxic; further: nearly all actives have a fitted effect of over 55% in size
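Cytotoxicity: H1299-neo (no p53), 32C, 24 h treatment. Concentrations up to 46 uM. Readout cellular ATP, luminescence. Normalization to DMSO basal and tamoxifen 100 uM maximal kill.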
p53null 39C kill: qHTS Screen for Compounds that Selectively Target Cancer Cells with p53 Mutations: Cytotoxicity of p53 Null Cells at the Nonpermissive Temperature; 55,000 tested, 0.97% active; Potency, µM (series often up to 46.1 µM), hits mostly cytotoxic; H1299 p53-null (neo) cells, 39C, ATPlite viability, 24 h; AID 904, 2007; further: nearly all actives have a fitted effect of over 50% in size
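ATP-luminescence viability readout (ATPlite, 20 min RT) after 24 hr compound treatment at 39C of H1299-neo or H1299-p53A138V cells; titration up to 46 uM; normalized to DMSO and 100 uM tamoxifen; Hill-fit AC50.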
FH mod: Identification of activators of human fumarate hydratase by quantitative high-throughput screening | FH coupled MDH/diaphorase resazurin fluorescence, 15 min | Fumarate hydratase, mitochondrial (Homo sapiens), P07954 | Potency, µM (series often up to 79.9 µM), actives largely listed as inhibitors | 54,000 tested, 0.22% active; further: the screen sought activators but most active calls are inhibition curves; nearly all actives have a fitted effect of over 45% in size
NTMT1 inhibitor: Primary qHTS for Inhibitors of N-terminal methyltransferase 1 (NTMT1): MTaseGlo Assay; N-terminal Xaa-Pro-Lys N-methyltransferase 1 (Homo sapiens), Q9BV86; 59,000 tested, 2.5% active; NTMT1 MTase-Glo SAH luminescence, purified enzyme; Potency, µM (top dose mostly 114 µM), actives largely listed as inhibitors; further: nearly all actives have a fitted effect of over 65% in size
DYRK1A inh-1: Assay for Inhibitors of Dual-Specificity Tyrosine-(Y)-Phosphorylation Regulated Kinase 1A (Kinase-Glo assay). recombinant DYRK1A, Kinase-Glo ATP depletion luminescence. shares compounds with NTMT1 inhibitor. Potency, µM (highest dose often 76.9 µM), hits mostly inhibitors. 100 tested, 80% active. AID 2705, 2010
CLK4 inh-1: Confirmation Assay for Inhibitors of CDC-like Kinase 4 (Kinase-Glo Assay): SAR round 2; 90 tested, 90% active; Potency, µM (highest dose often 76.9 µM), usual class: inhibitors; shares compounds with NTMT1 inhibitor; recombinant Clk4, Kinase-Glo ATP luminescence, 4.5 h
CLK4 inh-2: Kinase Inhibition Study on Inhibitors of CDC-like Kinase 4 (Reaction Biology data): SAR round 2; 65 tested, 100% active; Potency, µM, actives largely listed as inhibitors; Reaction Biology kinase assay, 10 uM ATP; shares compounds with NTMT1 inhibitor; calls by dose curve
DYRK1A inh-2: Kinase Inhibition Study on Inhibitors of Dyrk1a (Reaction Biology data) | shares compounds with NTMT1 inhibitor | Potency, µM, hits mostly inhibitors | AID 504424, 2011 | Reaction Biology kinase assay, 10 uM ATP | 65 tested, 90% active;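 active means compounds that showed inhibition of Dyrk1a and received a fitted potency; inactive means compounds that showed no inhibition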
CLK2 RBC: Kinase Inhibition Study on Inhibitors of CDC-like Kinase 2 (Reaction Biology data). Potency, µM, most hits filed as inhibitors. shares compounds with NTMT1 inhibitor. 65 tested, 90% active. Reaction Biology kinase assay, 10 uM ATP. AID 504427, 2011;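 active means compound that inhibits Clk2 kinase in the dose series, with an IC50 potency reported; inactive means no inhibition seen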
CLK3 RBC: Kinase Inhibition Study on Inhibitors of CDC-like Kinase 3 (Reaction Biology data); shares compounds with NTMT1 inhibitor; recombinant CLK3 kinase assay, 10 uM ATP; Potency, µM, actives largely listed as inhibitors; 65 tested, 40% active; AID 504428, 2011;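 active means compounds that inhibited Clk3 enough in the ten-dose series to give a half-maximal potency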
Target sequence (P49761 whole entry, looked up): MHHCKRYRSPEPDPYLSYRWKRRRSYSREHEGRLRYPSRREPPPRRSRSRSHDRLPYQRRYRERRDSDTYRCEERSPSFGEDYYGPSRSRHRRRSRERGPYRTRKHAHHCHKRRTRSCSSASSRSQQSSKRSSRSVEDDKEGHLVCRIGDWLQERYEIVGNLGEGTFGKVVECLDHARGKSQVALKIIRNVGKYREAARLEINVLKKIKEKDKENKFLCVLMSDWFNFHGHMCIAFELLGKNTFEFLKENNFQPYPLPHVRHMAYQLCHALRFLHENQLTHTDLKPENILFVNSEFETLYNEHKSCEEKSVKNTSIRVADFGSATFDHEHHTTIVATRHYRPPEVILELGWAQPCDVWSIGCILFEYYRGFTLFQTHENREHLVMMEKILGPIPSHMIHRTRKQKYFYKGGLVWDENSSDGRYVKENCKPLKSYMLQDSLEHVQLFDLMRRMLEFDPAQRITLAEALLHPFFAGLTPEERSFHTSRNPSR
DYRK1B inh: Kinase Inhibition Study on Inhibitors of Dyrk1b (Reaction Biology data); shares compounds with NTMT1 inhibitor; Recombinant Dyrk1b kinase assay, 10 uM ATP; Potency, µM, usual class: inhibitors; 65 tested, 80% active;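 active means compounds whose dose response shows an inhibitor phenotype against the kinase Dyrk1b; inactive means compounds showing no inhibitor phenotype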
CLK1 RBC: Kinase Inhibition Study on Inhibitors of CDC-like Kinase 1 (Reaction Biology data); shares compounds with NTMT1 inhibitor; recombinant Clk1 kinase assay, 10 uM ATP; Potency, µM, most hits filed as inhibitors; 65 tested, 90% active;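 active means compounds that block the splicing kinase Clk1 enough to give a fitted half-inhibition concentration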
NNMT counter: Counterscreen qHTS for Inhibitors of N-terminal methyltransferase 1 (NTMT1): NNMT MTaseGlo assay. AID 1645878, 2021. 120 tested, 10% active. NNMT MTase-Glo luminescence, SAH detection. shares compounds with NTMT1 inhibitor. Potency, µM (top dose mostly 57.1 µM), usual class: inhibitors
Large screens that a line does not name were inactive (follow-up assays come after a bar, where shown). Unless noted, the call rests on the fitted dose curve; in most records, active means well fitted curve in the direction sought with a large enough effect; inconclusive means small, poorly fitted or top-dose-only effect, or another doubt; inactive means no such curve, though single readings can be large; an effect the other way counts as inactive or inconclusive.

Fc1c(-c2ccc3ncnc(NCc4cccs4)c3c2)ccc2c1OCO2	NTMT1 inhibitor inconclusive (no result: p53null 32C kill, p53null 39C kill, FH mod) | DYRK1A inh-1 0.184µM | CLK4 inh-2 0.128 | DYRK1A inh-2 0.164µM | CLK2 RBC 4.4µM | CLK3 RBC 9.33µM | DYRK1B inh 2.27µM | CLK1 RBC 0.31µM
C[C@@H]1O[C@@H](O[C@H]2[C@H](OC(=O)C34CCC5(C)C(=CCC6C7(C)CC(O)C(O[C@@H]8O[C@H](C(=O)O)[C@@H](O)[C@H](O)[C@H]8O)C(C)(C(=O)O)C7CCC65C)C3CC(C)(C)CC4O)O[C@H](C)[C@@H](O)[C@@H]2O)[C@H](O)[C@@H](O[C@@H]2OC[C@](O)(CO)[C@H]2O[C@@H]2O[C@H](CO)[C@@H](O)[C@H](O)[C@H]2O)[C@H]1O (stereo partly drawn)	none (no result: p53null 32C kill, p53null 39C kill)
CC(=O)N[C@@H](CC(C)C)C(=O)N[C@@H](CCC(=O)O)C(=O)N[C@@H](CCC(=O)O)C(=O)N[C@@H](CC(=O)O)C(=O)Nc1ccc2c(C(F)(F)F)cc(=O)oc2c1	none (no result: p53null 32C kill, p53null 39C kill) | NNMT counter inactive
COc1cccc(CN2CCN(c3cccc(C(F)(F)F)c3)CC2)c1OC	none (no result: FH mod, NTMT1 inhibitor)
CC(=O)O[C@H]1[C@@]2(O)C[C@H](C)[C@H](OC(=O)c3ccccc3)[C@@H]2[C@@H](OC(=O)CO)[C@]2(OC(C)=O)C[C@H]3C(=O)C(C)(C)C[C@@H]3[C@@]1(C)[C@H]2OC(C)=O	none (no result: p53null 32C kill, p53null 39C kill)
c1cncc(-c2ccc3ncnc(NCc4ccc5c(c4)OCO5)c3c2)c1	none (no result: p53null 32C kill, p53null 39C kill, FH mod)
c1csc(CCNc2ncnc3ccc(-c4ccc5c(c4)OCO5)cc23)c1	NTMT1 inhibitor inconclusive (no result: p53null 32C kill, p53null 39C kill, FH mod) | DYRK1A inh-1 0.0654µM
c1coc(CNc2ncnc3ccc(-c4ccc5c(c4)OCO5)cc23)c1	none (no result: p53null 32C kill, p53null 39C kill, FH mod, NTMT1 inhibitor) | CLK4 inh-1 0.0368µM | CLK4 inh-2 0.079 | DYRK1A inh-2 0.084µM | CLK2 RBC 0.301µM | CLK3 RBC 2.56µM | DYRK1B inh 0.534µM | CLK1 RBC 0.192µM
Cn1ccc2cc(-c3ccc4ncnc(NCc5cccs5)c4c3)ccc21	none (no result: p53null 32C kill, p53null 39C kill, FH mod) | DYRK1A inh-1 inconclusive
c1csc(CNc2ncnc3ccc(-c4ccc5c(c4)OCO5)cc23)n1	none (no result: p53null 32C kill, p53null 39C kill, FH mod) | CLK4 inh-1 0.0463µM | CLK4 inh-2 0.05 | DYRK1A inh-2 0.07µM | CLK2 RBC 0.414µM | CLK3 RBC 3.53µM | DYRK1B inh 0.446µM | CLK1 RBC 0.176µM
O=C(O[C@H]1[C@@H]2C[C@@H]3OC[C@@](O)([C@H]2[C@H](O[C@@H]2O[C@H](CO)[C@@H](O)[C@H](O)[C@H]2O)O3)[C@@H]1O)c1ccccc1	none (no result: p53null 32C kill, p53null 39C kill)
